# Assay results: PubChem BioAssay AID778 (Sanford-Burnham Center for Chemical Genomics, 2007)
# Out of some 96,000 compounds screened, about 20,000 (21%) were called active. Only a sample is shown. A number with no mark means an inactive call.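 Rule for the calls: active = CYP2C19 inhibition above a set limit at 5 µM in the primary screen (cut at about 50% in these data); inactive = the rest.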
# Target: Cytochrome P450 2C19 (Homo sapiens) (UniProt P33261)
# Assay: blockers of cytochrome P450 2C19 activity – biochemical, luminescence, ADME assay, primary screen (AID 778);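 note: plate controls were negative control wells for no effect and 2.5 mM tranylcypromine positive control for full effect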
# Details: CYP2C19 Supersomes, luciferin-H EGE luminescence, 30 min; at 5 µM; stronger effect = higher value
# Chain of Cytochrome P450 2C19 (Homo sapiens) (P33261 whole entry, looked up): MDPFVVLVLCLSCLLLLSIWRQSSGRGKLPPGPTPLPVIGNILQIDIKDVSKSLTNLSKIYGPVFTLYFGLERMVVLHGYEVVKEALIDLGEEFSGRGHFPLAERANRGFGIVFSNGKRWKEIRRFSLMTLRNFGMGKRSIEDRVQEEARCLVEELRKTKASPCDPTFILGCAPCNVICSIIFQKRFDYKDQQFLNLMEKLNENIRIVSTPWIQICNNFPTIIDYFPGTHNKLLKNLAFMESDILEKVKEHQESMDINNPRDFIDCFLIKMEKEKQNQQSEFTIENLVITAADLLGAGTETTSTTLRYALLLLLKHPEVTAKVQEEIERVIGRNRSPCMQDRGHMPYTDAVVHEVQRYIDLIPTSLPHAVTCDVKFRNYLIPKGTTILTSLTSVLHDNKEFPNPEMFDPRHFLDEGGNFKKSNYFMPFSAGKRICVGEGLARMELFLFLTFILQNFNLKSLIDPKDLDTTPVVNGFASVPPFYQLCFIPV
row,SMILES,inhibition
1,CN(C)c1ccc(CNC23CN4CN(CN(C4)C2)C3)cc1,0.2%
2,Cc1nc2ncnn2c(C)c1CCC(=O)N1CCN(C(=O)c2ccco2)CC1,-9.1%
3,COc1ccc(C)cc1S(=O)(=O)NC1CCCCC1,15%
4,COc1cc(/C=N/O)cc(Br)c1OS(=O)(=O)c1ccc(C)cc1,73.4% (active)
5,COc1ccc(C)cc1NC(=O)c1[nH]c(C)c(C(C)=O)c1C,51.5% (active)
6,Cc1cc(C)c2[nH]c(=O)c(C(c3nnnn3Cc3ccc4c(c3)OCO4)N3CCCC3)cc2c1 (stereo not given),68.4% (active)
7,COc1ccccc1N1CCN(CCCCOc2ccc(F)cc2)CC1,13.1%
8,COc1ccc2nc(NC3=NCN(CC4CCCO4)CN3)nc(C)c2c1 (stereo not given),2%
9,O=C1c2ccccc2C2=Nc3ccccc3SC(c3ccccc3F)C12 (stereo not given),8%
10,Cn1c(-c2sc3cc(C(F)(F)F)cnc3c2-c2ccccc2)n[nH]c1=S,47.3%
11,O=C(O)CCC(=O)Nc1ccc(N2CCOCC2)cc1,-9%
12,Fc1ccc(-n2c(Cc3ccccc3)nnc2SCc2nc(-c3ccc(Cl)cc3)no2)cc1,80% (active)
13,Fc1ccc2[nH]c3c(N4CCSCC4)ncnc3c2c1,58.5% (active)
14,Cc1ccc(NS(=O)(=O)c2c(C)[nH]c(=O)[nH]c2=O)cc1C,1.6%
15,CNC(=O)CN1C(=O)c2ccccc2S1(=O)=O,-9.3%
16,COc1ccc(Br)cc1CN1CCN(C(=O)c2cccc(OC)c2OC)CC1,74% (active)
17,Cc1nn(-c2ccccc2)c(C)c1C(=O)OCC(=O)NC(=O)NC1CCCCC1,28.3%
18,O=C(OCN1C(=O)c2ccccc2C1=O)/C(=C\c1ccco1)NC(=O)c1ccccc1,17.6%
19,Cc1ccoc1C(=O)Nc1cccc(Oc2ccccc2)c1,5.3%
20,COCCN(C(=O)CCC(=O)Nc1ccccn1)C(C(=O)NCCC(C)C)c1ccc(OC)cc1 (stereo not given),42.4%
21,N#Cc1nc(N)nc(N(c2ccccc2)c2ccccc2)n1,10.4%
22,CCOC(=O)Nc1ccc(NC(=O)OCC)cc1,-15.6%
23,CCN1CCCC1Cn1cnc2c([nH]c3cc(OC)ccc32)c1=O (stereo not given),-3.7%
24,O=[N+]([O-])c1ccc(Oc2ccc(F)cc2Br)c2ccncc12,31%

row,SMILES,inhibition
1,CN(C)/C(CN1CCCCC1)=C1\N=C(c2ccccc2)OC1=O,63.8% (active)
2,O=C1CC2(CCCCC2)Oc2ccc(OCC(=O)N3CCOCC3)cc21,-3.8%
3,Cc1ccc(N(CC(O)CN2CCCC2)S(=O)(=O)c2ccccc2)cc1 (stereo not given),16.8%
4,O=C(Cn1c(=S)nc2ccccn21)N1CCc2ccccc2C1,23.6%
5,N#C/C=C\Oc1ccc(Cl)cc1N,-2.6%
6,Cc1nn(CC(=O)Nc2ccc3c(c2)nc(CN2CCCCC2)n3C)c(=O)c2ccccc12,10.5%
7,O=C(O)c1cnn2c(C(F)(F)F)cc(-c3ccccc3)nc12,20.2%
8,COc1ccc(C(=O)OCC(=O)NCC2CCCCC2)cc1S(=O)(=O)N1CCCc2ccccc21,-0.1%
9,CCOc1cc(/C=C2/N=C(c3ccc(C(C)(C)C)cc3)OC2=O)cc(Cl)c1OS(C)(=O)=O,14.4%
10,CCOC(=O)CCc1c(C)c2ccc(OCc3nn[nH]n3)c(C)c2oc1=O,0%
11,O=c1c2ccccc2nnn1CSc1nnnn1-c1ccccc1,74.2% (active)
12,COc1ccc(S(=O)(=O)N2CCC(C(=O)N3CCOCC3)CC2)cc1OC,7.3%
13,CC1C(c2ccccc2)=[N+]([O-])C2(CCCC2)N1O (stereo not given),18.6%
14,COC(=O)c1cc(NC(=O)CN2CCC(C(N)=O)(N3CCCCC3)CC2)cc(C(=O)OC)c1,14.3%
15,CCOC(=O)c1nnn(-c2nonc2OC)c1-c1ccccc1,60.7% (active)
16,Cc1ccc(NC(=O)CN(C)S(=O)(=O)c2cnc[nH]2)cc1C,88.7% (active)
17,CCOc1ccc(N2C(=O)CC(N(O)c3ccccc3)C2=O)cc1 (stereo not given),20.3%
18,COc1ccc(CN2C(=O)CN=C2Nc2ccc(C)cc2C)cc1,82.7% (active)
19,Cc1ccc(C)c(NC(=O)C2CCCN2C(=O)OC(C)(C)C)c1 (stereo not given),11.7%
20,Cc1ccc(NC(=O)c2ccc(CSc3ncnc4nc[nH]c34)cc2)c(C)c1,11.8%
21,NC(=O)COc1ccc2c3c(c(=O)oc2c1)CCCCC3,-3.8%
22,Nc1ccc(-c2nnc(-c3ccc(-c4ccccc4)cc3)o2)cc1,25.3%
23,Clc1cccc(-c2nc3nc4ccccc4nc3n2Cc2ccco2)c1,1.8%
24,N/C(=N\OC(=O)CCC1CCCCC1)c1ccccn1,5.1%

row,SMILES,inhibition
1,N#Cc1ccc(CSc2nnc(-c3ccccn3)n2-c2ccc(Cl)cc2)cc1,18.3%
2,Cc1noc(COc2ccccc2OCC(O)CNC(C)(C)C)n1 (stereo not given),-7.7%
3,Cc1cc(C)nc(SC(C)C(=O)N/N=C/c2cccs2)n1 (stereo not given),20.8%
4,C=CCn1c(C)cc(C(=O)CN2C(=O)c3ccccc3C2=O)c1C,2.9%
5,CCCCN(C)Cc1c(C)[nH]c2ccc(Cl)cc2c1=O,-11.4%
6,O=C(NC1CCCCC1)N1CCc2[nH]c3ccccc3c2C1,44.1%
7,Cc1cc(N2CCCC2=O)cc(C)c1S(N)(=O)=O,-13.1%
8,Cc1cccc(NC(=O)CSc2nc3c(c(=O)[nH]2)CCCC3)c1C,17.6%
9,COc1ccccc1C(=O)n1nc(-c2ccccc2)nc1N,74.3% (active)
10,CC(=O)N1CCCc2cc(S(=O)(=O)CCC(=O)N3CCN(c4ccccc4)CC3)ccc21,29.1%
11,Cc1ccc(-c2nnc(C)c(N3CC(C)OC(C)C3)n2)cc1 (stereo not given),7.3%
12,CCCCOc1ccc(C(=O)NCc2ccco2)cc1,20.2%
13,O=P(O)(CP(=O)(c1ccccc1)c1ccccc1)c1ccccc1,-1.3%
14,CCCOc1ccc(CN(CCO)CCO)cc1C(=O)OC,0.9%
15,O=C(Nc1cc(-c2nn(CC(=O)N3CCCCC3)c(=O)c3ccccc23)ccc1N1CCOCC1)c1ccc(Cl)cc1,7.3%
16,O=C1CCc2cc(S(=O)(=O)N3CCC(C(=O)NCc4ccccc4Cl)CC3)ccc2N1,88.6% (active)
17,COc1ccc(-c2cn3ccsc3n2)cc1,14.3%
18,c1ccc2c(c1)OCC(c1nn3cnnc3s1)O2 (stereo not given),74.8% (active)
19,Cc1cc(C(=O)N2CCN(c3ccccn3)CC2)c(C)o1,56.8% (active)
20,Cc1nc2ccccc2c2oc(C(=O)NCC3CCCO3)cc12 (stereo not given),-8.4%
21,CCOC(=O)c1c(NC(=O)CSc2nnc(Cc3csc(N)n3)n2C)sc(C)c1C,16.5%
22,CC(C)Oc1ccc(CCc2n[nH]c(=S)n2Cc2ccccc2)cc1,16.7%
23,COc1ccc(C(C)=O)cc1COC(=O)Cn1cnc2ccccc2c1=O,28.2%
24,CCn1c(NC(=O)c2ccccc2)c(-c2cccs2)c(=O)c2ccccc21,-4.5%

row,SMILES,inhibition
1,COC(=O)c1ccc(C2CC(=O)Nc3cc(OC)c(OC)cc32)cc1 (stereo not given),36.1%
2,Cc1cccc2c(=O)n3c(nc12)CCCCC3,28.1%
3,CCOc1nc(OCC)nc(-n2cc(-c3ccccc3)nn2)n1,3.5%
4,CCc1c(C)sc(NC(=O)OC)c1C(=O)N1CCOCC1,-0.7%
5,CCCSC1=C(C#N)C(c2ccccc2C)C(C(=O)OC)C(=O)N1 (stereo not given),41%
6,CCn1c(COc2cccc(OC)c2)nnc1SCC(=O)N1CCOCC1,9.6%
7,CCN(CC)CCn1c(=S)[nH]c2ncccc2c1=O,-16.9%
8,Nc1nonc1-c1nc2ccccc2n1CCC(=O)O,-2.5%
9,CCCOc1ccccc1C(=O)NCCCC(=O)O,9.9%
10,Cc1ccc(NC(=S)NC2CCCC2)cc1,54.5% (active)
11,CCOC(=O)Cn1c(-c2cccnc2Cl)nc2ccccc21,-2%
12,O=C(CCS(=O)(=O)Cc1ccccc1F)NCCCN1CCCCC1,22.6%
13,CCOC(=O)CSc1nnc(-c2ccco2)n1C,-5.6%
14,COc1ccc(CCNC(=O)CSc2nnc(-c3cccc(F)c3)o2)cc1OC,95.8% (active)
15,Cn1c(=O)c2[nH]c(NCC3CCCO3)nc2n(-c2ccccc2)c1=O (stereo not given),-1%
16,O=C(c1ccc(Cl)cc1)c1cnc(Nc2ccccc2)s1,-10.7%
17,CCc1ccc(NC(=O)CSc2nnc(-c3cnccn3)n2Cc2ccco2)cc1,21.4%
18,C#CCNc1nc(C(C)C)nc2c1nnn2Cc1ccccc1F,37.3%
19,O=C(NC1CCC(O)CC1)c1ccc(S(=O)(=O)NCc2ccco2)cc1 (stereo not given),-9%
20,Cc1cc(C(F)(F)F)c(C#N)c(SCC(=O)NC2CC2)n1,13.5%
21,Cc1cc(N2CCCC2)n2nc(C)c(-c3ccccc3)c2n1,-17.7%
22,Cn1c(=O)cc(OCCCC(=O)N2CCN(c3ccccn3)CC2)c2ccccc21,30.2%
23,CN(C)S(=O)(=O)c1ccc(N2CCCC2)c(C(=O)NCc2ccccc2)c1,62.4% (active)
